# Source: PubChem BioAssay (Tox21)
# “And” between values parts separate entries of the source, which are not always exact repeats. Equal entries are not always repeated. Records with an inconclusive call do not appear. Entries that show only a call come without a potency. The source holds several records for some structures; these can differ, active in one and inactive in another. The source made the active and inactive calls. Unless noted, the call rests on the fitted dose curve; in most records, active means well fitted curve in the direction sought with a large enough effect in the repeat runs; inconclusive means weak or mixed curves; inactive means no such curve, though single readings can be large; an effect the other way counts as inactive or inconclusive.
# How the values were obtained:
# [1] = qHTS assay to identify aromatase inhibitors - cell viability counter screen (AID 743084);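 further: cells stimulated with testosterone during compound exposure; nearly all actives have a fitted effect of over 55% in size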; further: potency means the concentration at half of the fitted maximal effect
# [2] = qHTS assay to identify small molecule that activate the aryl hydrocarbon receptor (AhR) signaling pathway - cell viability counter screen (AID 743086); further: nearly all actives have a fitted effect of over 45% in size; further: potency means the concentration at half of the fitted maximal effect
# Outline: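 HepG2-AhR-luc (HG2L7.5c1) cells, 4000/well, were preincubated 5 h at 37C, exposed to compound in qHTS format for 24 hr at 37C, then given CellTiter-Fluor for 30 min; viability was read as fluorescence in the reporter wells.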
# [3] = target: Peroxisome proliferator-activated receptor gamma (Homo sapiens) (UniProt P37231); assay: qHTS assay to identify small molecule agonists of the peroxisome proliferator-activated receptor gamma (PPARg) signaling pathway (AID 743094; active means well fitted activation curve with a large enough effect in the signal ratio in the repeat runs, not every such curve was filed as active; the % refers to the signal ratio)
# Sequence of Peroxisome proliferator-activated receptor gamma (Homo sapiens) (P37231 whole entry, looked up): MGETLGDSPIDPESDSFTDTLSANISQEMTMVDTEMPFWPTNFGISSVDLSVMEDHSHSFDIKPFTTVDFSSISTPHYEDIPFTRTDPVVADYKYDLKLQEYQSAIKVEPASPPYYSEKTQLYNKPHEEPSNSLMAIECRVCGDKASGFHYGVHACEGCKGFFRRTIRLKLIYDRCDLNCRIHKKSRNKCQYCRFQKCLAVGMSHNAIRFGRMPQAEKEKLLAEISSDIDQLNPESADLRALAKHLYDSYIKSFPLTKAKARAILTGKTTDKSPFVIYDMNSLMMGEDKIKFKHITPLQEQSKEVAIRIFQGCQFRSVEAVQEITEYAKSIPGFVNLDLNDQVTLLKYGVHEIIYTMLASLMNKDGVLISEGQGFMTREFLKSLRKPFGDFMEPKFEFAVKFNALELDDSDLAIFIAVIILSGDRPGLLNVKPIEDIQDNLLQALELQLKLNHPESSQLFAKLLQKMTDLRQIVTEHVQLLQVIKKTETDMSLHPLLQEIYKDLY
# Outline: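 Agonism was assessed in a beta-lactamase reporter system, HEK293H cells with a stably integrated UAS-bla construct under PPARg control; the 17 h treatment at 37C preceded a 1 h room-temperature FRET substrate read.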
# [4] = qHTS assay to identify small molecule antagonists of the peroxisome proliferator-activated receptor gamma (PPARg) signaling pathway - cell viability counter screen (AID 743194); further: nearly all actives have a fitted effect of over 55% in size; further: potency means the concentration at half of the fitted maximal effect
# Outline: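 PPARg-UAS-bla HEK293H cells were plated, rested 5 h at 37 C, then treated with compounds plus rosiglitazone (50 nM final) for 17 h at 37 C; viability was then read by CellTiter-Glo luminescence after 30 min at room temperature.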
# [5] = qHTS assay for small molecule agonists of the antioxidant response element (ARE) signaling pathway - cell viability counter screen (AID 743203; calls by dose curve; further: potency means the concentration at half of the fitted maximal effect; nearly all actives have a fitted effect of over 55% in size)
# Outline: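 ATP content via CellTiter-Glo luminescence served as the viability measure. Cells: ARE-bla HepG2, 2,000 per well. Exposure: 16 hrs, 37C/5% CO2.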
# [6] = target: Peroxisome proliferator-activated receptor gamma (Homo sapiens) (UniProt P37231); assay: qHTS assay to identify small molecule antagonists of the peroxisome proliferator-activated receptor gamma (PPARg) signaling pathway (AID 743191; calls by dose curve; further: series mostly up to about 63 µM; nearly all actives have a fitted effect of over 30% in size)
# Outline: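 GeneBLAzer PPARg UAS-bla HEK293H cells carrying a UAS-driven beta-lactamase reporter were plated at 3000 cells/well, preincubated 5 h at 37C, then given compound for 17 h at 37C; LiveBLAzer B/G FRET substrate was read after 1 h at room temperature.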
# [7] = qHTS assay for small molecule activators of the heat shock response signaling pathway - cell viability counter screen (AID 743209); further: nearly all actives have a fitted effect of over 50% in size; further: potency means the concentration at half of the fitted maximal effect
# Outline: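 Compounds dissolved in DMSO were added to overnight-plated HSE-bla HeLa cells and left 5 h at 37 C. Cell viability was quantified by luminescence using CellTiter-Glo.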
# [8] = qHTS assay for small molecule activators of the heat shock response signaling pathway (AID 743210; active means well fitted activation curve with a large enough effect in the signal ratio in the repeat runs, with a control signal flat, not every such curve was filed as active; the % refers to the signal ratio;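 further: HeLa cells with beta-lactamase reporter driven by heat shock elements; series mostly up to about 63 µM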)
# Outline: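 Activation of heat shock element-controlled beta-lactamase expression is measured in HeLa cells by LiveBLAzer FRET fluorescence, with compound exposure lasting 5 h at 37 C and substrate loading 2.5 h at room temperature.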
smiles,measurement,setting,value
CCc1cn([C@H]2C[C@H](O)[C@@H](CO)O2)c(=O)[nH]c1=O,Potency,[1],inactive
same,Potency,[2],inactive
same,Potency,[3],inactive
C[C@H](Cc1ccc(O)c(O)c1)[C@@H](C)Cc1ccc(O)c(O)c1,Potency,[1],inactive
same,Potency,[2],inactive
same,Potency,[3],inactive
C[N+]1(CCCCC[N+]2(C)CCCC2)CCCC1,Potency,[1],inactive
same,Potency,[2],inactive
same,Potency,[3],inactive
O=C1[O][Bi][O]c2ccccc21,Potency,[1],inactive
same,Potency,[2],inactive
CCCOC(=O)c1ccccc1O,Potency,[1],inactive
same,Potency,[2],inactive
CCCCCCCCCCCCCC(=O)OCC(COP(=O)([O-])OCC[N+](C)(C)C)OC(=O)CCCCCCCCCCCCC (stereo not drawn),Potency,[1],inactive
same,Potency,[2],inactive
same,Potency,[3],inactive
O=P(O)(O)OP(=O)(O)OP(=O)(O)O,Potency,[1],inactive
same,Potency,[2],inactive
same,Potency,[3],inactive
OCC1(CO)COC(C(Cl)(Cl)Cl)OC1,Potency,[1],inactive
same,Potency,[2],inactive
same,Potency,[3],inactive
COc1cc(/C=C/C(=O)CC(=O)/C=C/c2ccc(O)c(OC)c2)ccc1O,Potency,[1],inactive
same,Potency,[2],inactive and 27.5 µM (active)
same,Potency,[4],43.9 µM (active)
same,Potency,[5],54.8 µM (active)
c1ccc2c(c1)OCC(CN1CCCCC1)O2 (stereo not drawn),Potency,[1],inactive
same,Potency,[2],inactive
same,Potency,[3],inactive
Oc1ccc(Cl)cc1C1CCCC1,Potency,[1],inactive
same,Potency,[2],inactive
same,Potency,[3],inactive
same,Potency,[6],inactive
same,Potency,[4],inactive
same,Potency,[7],inactive
same,outcome,[8],inactive
Cc1cc(Br)ccc1NC(=O)CCl,Potency,[1],13.7 µM (active)
same,Potency,[2],54.5 µM (active)
same,Potency,[4],7.76 µM (active)
same,Potency,[5],54.5 µM (active)
same,Potency,[7],12.3 µM (active)
C=CCc1cc(S(=O)(=O)c2ccc(O)c(CC=C)c2)ccc1O,Potency,[1],inactive
same,Potency,[3],inactive
same,Potency,[7],inactive
CC1(C)S[C@@H]2[C@H](N3C(=O)C(c4ccccc4)NC3(C)C)C(=O)N2[C@H]1C(=O)O (stereo partly drawn),Potency,[1],inactive
same,Potency,[2],inactive
same,Potency,[3],inactive
c1ccc2occc2c1,Potency,[1],68.6 µM (active)
same,Potency,[3],inactive
same,Potency,[7],inactive
N=C(N)n1cccn1,Potency,[1],inactive
same,Potency,[2],inactive
same,Potency,[3],inactive
CN[C@@H]1[C@@H](O[C@H]2O[C@H](CO)[C@@H](N)[C@H](O)[C@H]2O)O[C@H]2C[C@@H](N)[C@@H](O[C@H]3[C@H](O)[C@@H](O)[C@H](N)C[C@@H]3N)O[C@@H]2[C@@H]1O,Potency,[1],inactive
same,Potency,[2],inactive
same,Potency,[3],inactive
Cc1c(N)nc([C@H](CC(N)=O)NC[C@H](N)C(N)=O)nc1C(=O)N[C@H](C(=O)N[C@H](C)[C@@H](O)[C@H](C)C(=O)N[C@H](C(=O)NCCc1nc(-c2nc(C(=O)NCCCCN=C(N)N)cs2)cs1)[C@@H](C)O)[C@@H](O[C@@H]1O[C@@H](CO)[C@@H](O)[C@H](O)[C@@H]1O[C@H]1O[C@H](CO)[C@@H](O)[C@H](OC(N)=O)[C@@H]1O)c1cnc[nH]1,Potency,[1],inactive
same,Potency,[2],inactive
same,Potency,[3],inactive
C[C@@H]1C[C@H]2[C@@H]3C[C@H](F)C4=CC(=O)C=C[C@]4(C)[C@@]3(Cl)[C@@H](O)C[C@]2(C)[C@H]1C(=O)COC(=O)C(C)(C)C,Potency,[1],inactive
same,Potency,[2],inactive
same,Potency,[3],inactive
CC(C)(O/N=C(\C(=O)N[C@@H]1C(=O)N2C(C(=O)[O-])=C(C[n+]3ccccc3)CS[C@H]12)c1csc(N)n1)C(=O)O,Potency,[1],inactive
same,Potency,[2],inactive
same,Potency,[3],inactive
N[C@@H](Cc1cnc[nH]1)C(=O)O,Potency,[1],inactive
same,Potency,[2],inactive
same,Potency,[3],inactive
OCl,Potency,[1],inactive
same,Potency,[2],inactive
same,Potency,[3],inactive
C=CC1=C(C(=O)O)N2C(=O)[C@@H](NC(=O)/C(=N\O)c3csc(N)n3)[C@H]2SC1 (stereo in doubt),Potency,[1],inactive
same,Potency,[2],inactive
same,Potency,[3],inactive
CC(C)=CCC/C(C)=C/CC/C(C)=C/CC/C=C(\C)CC/C=C(\C)CCC=C(C)C,Potency,[1],inactive
same,Potency,[2],inactive
same,Potency,[3],inactive
N#Cc1nc(Cl)c(Cl)c(Cl)c1Cl,Potency,[1],7.7 µM (active)
same,Potency,[2],54.5 µM (active)
same,Potency,[4],4.36 µM (active)
same,Potency,[5],6.11 µM (active)
same,Potency,[7],2.19 µM (active)
CCCCCN=C(N)N/N=C/c1c[nH]c2ccc(OC)cc12,Potency,[1],inactive
same,Potency,[2],inactive
same,Potency,[3],inactive
same,Potency,[4],13.3 µM (active)
same,Potency,[5],10.6 µM (active)
same,Potency,[7],29.8 µM (active)
